# Bioassay records (PubChem)
# Shn3 inh set2 – reduces Shn3 3'UTR luciferase signal in osteoblasts; AID 588674; Clone20 osteoblast Shn3 3'UTR firefly luciferase, 24 h; 360,000 compounds, 0.52% hits; inhibition, % at 12.5 µM;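 active = mean inhibition of at least 75% with every replicate also reaching 75%; inconclusive = mean inhibition at least 75% but some replicate below; inactive = mean inhibition below 75%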;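 also: 0% = median of neutral control wells and 100% = pilot-screen positive control compound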
# CF NFkB inh – inhibitors of cystic fibrosis induced NF-kB | AID 588850 | 360,000 compounds, 0.86% hits | KKLEB NF-kB-GFP reporter, PAF-induced, GFP fluorescence overnight | inhibition, % at 5 µM;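 active = at least 50% inhibition at 5 µM, scaled per plate between neutral and stimulator controls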;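 also: PAF is a Pseudomonas aeruginosa culture filtrate used as stimulus; plate controls were PAF-stimulated DMSO wells for no effect and unstimulated DMSO wells for full effect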
# HIF-2a block – blocks HIF-2a reporter activity. AID 624352. 360,000 compounds, 0.72% hits. inhibition, % at 18.8 µM. 786-0 RCC cells HIF-2a reporter, luciferase luminescence, overnight;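 active = inhibition of the luminescence signal of 40% or more relative to plate controls, in a single-dose primary screen at 18.75 µM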
# EBV LMP1 NFkB – reduces LMP1-driven NF-kappaB luciferase signal. AID 504558. 350,000 compounds, 0.69% hits. inhibition, % at 12.5 µM. LMP1-induced NF-kappaB luciferase reporter cells, luminescence; in the data active = inhibition above about 41%; inconclusive = no clear call, values can overlap the other calls;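 also: 0% = neutral control wells and 100% = reference inhibitor control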
# KKLEB cytotox – counter-screen for CF NF-kB inhibitors: cytotoxicity; KKLEB CF airway cells viability, ATPlite luminescence, overnight; stronger effect = lower value; cells stimulated with P. aeruginosa culture filtrate; activity change (cytotoxicity), % at 5 µM; 360,000 compounds, 0.36% hits; AID 602141;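 active = corrected activity change at or below -50% at 5 µM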
# Peg3 promoter – Peg3 promoter activity inhibition; 360,000 compounds, 1.7% hits; HeLa PEG-Prom luciferase reporter, luminescence, overnight; AID 588405; inhibition, % at 20 µM;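 active = inhibition of at least 50% at 20 µM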
# Mdm2 MdmX conf – Mdm2/MdmX (human) interaction inhibition, confirmed; inhibition, % at 8 µM; 740 compounds, 99% hits; SaOS-2 split-luciferase Mdm2/MdmX complementation, luminescence; shares compounds with HIF-2a block;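 active = mean inhibition of the luminescence signal across two replicates at or above 26 percent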
# HIF-2a inh conf – HIF-2a inhibition, single concentration confirmation | shares compounds with HIF-2a block | 786-0 RCC cells, HIF-2a luciferase reporter luminescence, overnight | inhibition, % at 18.8 µM | 1,800 compounds, 56% hits | AID 651580;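 active = mean inhibition across four replicates of at least 40 percent at the single tested concentration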
# HIF-1a cs – counter-screen for HIF-2a inhibitors: HIF-1a inhibition in MiaPaCa-2 cells; shares compounds with HIF-2a block; MiaPaCa-2 HIF-1a luciferase reporter, desferoxamine, overnight; inhibition, % at 18.8 µM; 1,800 compounds, 72% hits; AID 651589;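 active = mean inhibition of the reporter signal across four replicates at the single tested dose of 50% or more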
# Starred values were filed as active, the others as inactive; ? = inconclusive; . = not tested or not shown. Compounds with a hit are over-represented: about 2.9% of the library has one in this group of screens.
SMILES,Shn3 inh set2,CF NFkB inh,HIF-2a block,EBV LMP1 NFkB,KKLEB cytotox,Peg3 promoter,HIF-2a inh conf,HIF-1a cs,others
Cc1nonc1NC(=O)CSc1nc(C2CCCCC2)nc2ccccc12,-7,36,45*,-6,-19,27,30,68*,
COc1ccc(/C=N/NC(=O)c2cccc([N+](=O)[O-])c2)c2ccccc12,19,31,57*,7,-20,21,1,24,
O=C(Nc1c(-c2ccccc2)nc2ccccn12)c1ccccc1F,-7,-22,11,12,6,4,.,.,
O=C1/C(=C\c2cccnc2)Sc2ccccc21,9,-27,-41,-9,6,-60,.,.,
CC1CN(C(=O)c2cccc(S(=O)(=O)N3CCN(c4ccc(F)cc4)CC3)c2)CC(C)O1 (stereo unspecified),-6,4,17,8,-2,4,.,.,
CCNC(=O)OCCC12CC3CC(CC(C3)C1)C2,-10,14,-6,3,0,-19,.,.,
COc1cccc(NC(=O)COC(=O)CCCC2=NS(=O)(=O)c3ccccc3N2)c1,-3,-8,0,-2,10,-8,.,.,
Nn1c(SCC(=O)Nc2c(Cl)cccc2Cl)nncc1=O,-25,0,5,-4,-5,0,.,.,
C#CCN(C[C@@H]1[C@@H](OC(=O)NCc2ccccc2F)[C@@H](OC(=O)NCc2ccccc2F)Cn2c(=O)ccc(=O)n21)S(=O)(=O)c1ccc(C)cc1,96*,77*,95*,61*,-85*,97*,97*,106*,
CCOC(=O)c1ccc(Oc2nc(NC(C)(C)C)nc(N(C)C)n2)cc1,19,16,44*,13,-10,30,50*,-8,
CC1=CC(C)(C)Nc2ccc(OC(=O)c3cccnc3)cc21,49,38,75*,-15,-9,57*,86*,94*,
O=S(=O)(NCCS(=O)(=O)N1CCN(c2ccc(F)cc2)CC1)c1ccccc1,13,-7,7,0,-1,11,.,.,
O=[N+]([O-])c1ccc(NC(=S)NCCc2ccc(Cl)cc2)cc1,-1,29,-21,1,-38,8,.,.,Mdm2 MdmX conf=97*
CCN(CC)CCN1C(=O)/C(=C\c2ccc(Cl)c([N+](=O)[O-])c2)SC1=Nc1ccc(OC)cc1,96*,99*,96*,30,-82*,102*,54*,104*,
CN1CCN(C2=Cc3ccccc3Sc3cc(F)c(F)cc32)CC1,-6,5,11,-19,-10,15,.,.,
CCOC(=O)CCS(=O)(=O)c1nc(-c2ccccc2)cc(C(F)(F)F)n1,98*,86*,94*,-24,-77*,114*,.,.,Mdm2 MdmX conf=103*
CC(C)Oc1ccc(CN2CCC(n3nccc3NC(=O)CCc3ccccc3)CC2)cc1,14,-7,9,0,6,6,.,.,
CCCNC(=O)CN1C(=O)NC(CCSC)C1=O (stereo unspecified),17,3,4,6,-1,-17,.,.,
CCc1ccc(N2C=C(C(=O)OC)C(c3ccc(OC)cc3)C(C#N)=C2N)cc1 (stereo unspecified),.,.,53*,.,.,.,74*,99*,
CN(C)CCCNc1nc2cc(-c3ccccc3)sc2c(=O)n1C,-2,3,-69,.,-13,-14,.,.,
CCC(C)N(CC(=O)Nc1cccc(C)c1C)C(=O)CCl (stereo unspecified),-50,9,51*,37,-20,44,46*,54*,Mdm2 MdmX conf=103*
Cn1cncc1C#Cc1c(C=O)[nH]c2ccccc12,8,43,43*,6,-13,46,38,88*,
O=C(COC(=O)c1ccc(O)cc1O)Nc1cccc2ccccc12,-5,10,11,2,-6,15,.,.,
CCOC(=O)C(=Cc1c[nH]c2ccc(S(=O)(=O)N(C)C)cc12)C(=O)OCC,-14,42,56*,5,5,33,51*,81*,
O=C(CCl)N(Cc1ccccc1)c1ccccc1,17,70*,28,1,-46,40,.,.,Mdm2 MdmX conf=103*
SMILES,Shn3 inh set2,CF NFkB inh,HIF-2a block,EBV LMP1 NFkB,KKLEB cytotox,Peg3 promoter,HIF-2a inh conf,HIF-1a cs,others
CC[C@@H](C)[C@H](NC(=O)OCc1ccccc1)c1nnc([C@@H](NC(=O)OCc2ccccc2)[C@@H](C)CC)o1,30,13,10,0,-8,4,.,.,
Cc1cccc(NC(=O)Cn2ccn(-c3ccc4c(c3)OCCO4)c(=O)c2=O)c1,6,20,-11,1,-13,-20,.,.,
CC(O)CC(=O)OC[C@]12CC[C@H]3[C@@](C)(CC[C@H]4C(C)(C)CCC[C@]34C)[C@@H]1CC(C1=CC(=O)OC1O)O2 (stereo partly specified),93*,104*,93*,.,-88*,99*,96*,107*,
Nc1nnnn1/N=C/C(Br)=C/c1ccccc1,97*,91*,83*,22,-94*,114*,30,104*,Mdm2 MdmX conf=103*
O=C1NC[C@@H](CCCCN2CCN(Cc3ccccc3)C(=O)C2=O)N(Cc2ccccc2)C1=O,.,.,9,.,.,.,.,.,
CCN1CCN(CCCNC(=O)c2ccc(/C=C3/Sc4ccccc4N(Cc4ccccc4F)C3=O)cc2)CC1,-22,23,91*,0,-12,59*,-21,102*,
COc1cc2c(cc1OC)C1(C)N(CC2)C(C(C)=O)=NN1c1ccc(Cl)cc1 (stereo unspecified),.,12,21,.,-4,19,.,.,
CCOc1ccc(/C=C2\CCc3ccccc3C2=O)cc1,-60,-2,-77,35,-48,-126,.,.,
NCCCCCc1nnc(SCc2ccccc2Cl)o1,26,-20,68*,-8,-1,13,83*,68*,
CCCCCCCc1ccc(-c2ccc(O)cc2)nc1,-45,1,-213,-38,4,-251,.,.,
O=C(N/N=C/c1ccc2c(c1)OCO2)c1ccc2c(c1)OCO2,-52,13,-175,-17,-8,-172,.,.,
C(=C\c1ccc2ccccc2n1)/c1ccccc1,43,-26,-3,40,-43,-4,.,.,
